Screens: PubChem BioAssay, several laboratories
Only some compounds are listed: those with a hit (about 1.8% of all), similar ones and a draw of the others.
PfHsp40 yeast: restores yeast growth despite PfHsp40 toxicity; S. cerevisiae expressing PfHsp40, growth rescue, ATP luminescence; growth rescue, % at 12.5 µM; 0.68% of 340,000 active; in the data active = growth rescue above about 28%, passing the limit was not always enough;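 also: yeast W303a lacking pdr1 and pdr3 grown in galactose medium; growth measured after three days at 30 °C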
ugtP null kill: kills S. aureus RN4220 lacking UgtP; S. aureus RN4220 ugtP deletion, OD600 growth, 16 h; growth inhibition, % (test concentration not listed); 0.54% of 330,000 active; AID 1259309; in the data active = growth inhibition above about 68%;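 also: plate controls were untreated wells for no effect and antibiotic for full effect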
RN4220 kill: S. aureus RN4220 growth inhibition; OD600, 16 h; inhibition, % (concentration not given with the values); 0.33% of 330,000 active; AID 1259311; in the data active = inhibition above about 85%;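 also: plate controls were untreated cells for no effect and reference antibiotic for full effect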
DUSP3 inh: DUSP3 (human) phosphatase inhibition. P51452. recombinant VHR phosphatase, pNPP absorbance. inhibition, % at 13.3 µM. 0.52% of 290,000 active; in the data active = inhibition above about 50%
Target sequence (P51452 whole entry, looked up): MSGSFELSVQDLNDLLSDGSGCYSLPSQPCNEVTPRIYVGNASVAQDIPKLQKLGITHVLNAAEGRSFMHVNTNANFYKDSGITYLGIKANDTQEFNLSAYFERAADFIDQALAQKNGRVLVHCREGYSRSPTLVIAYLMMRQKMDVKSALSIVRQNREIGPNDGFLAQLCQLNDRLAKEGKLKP
SSB-PriA inh: K. pneumoniae PriA-SSBct interaction inhibition; AID 1272365; AlphaScreen SSBct-PriA binding, biotinylated peptide; inhibition, % at 33 µM; 0.6% of 430,000 active; in the data active = inhibition mostly above about 37%, no sharp cut-off; inactive = mostly below about 20%;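 also: plate controls were negative control peptide for no effect and reference peptide for full effect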
Mtb hypoxia inh: Mtb hypoxia fluorescent reporter inhibition. 0.1% of 300,000 active. fluorescence inhibition, % (concentration not given with the values). M. tuberculosis hypoxia-regulated fluorescent reporter, fluorescence. AID 1159583; in the data active = fluorescence inhibition mostly above about 23%, no sharp cut-off; inactive = mostly below about 17%
An asterisk follows results filed as active; ? = inconclusive; . = no result shown; ! = not confirmed by another sample.

SMILES	PfHsp40 yeast	ugtP null kill	RN4220 kill	DUSP3 inh	SSB-PriA inh	Mtb hypoxia inh
Cc1noc2ncnc(SCc3ccc(C(F)(F)F)cc3)c12	?	15	1	18	-19	10
O=C(CSc1nc2ccccc2[nH]1)c1c[nH]c2ccccc12	0	-1	5	1	65*	-1
CCCCOC(=O)/C=C/c1ccc(OC(=O)OC)c(OC(=O)OC)c1	287*	5	5	-8	-13	1
Cc1ccc(C(=O)CNc2cc(C)ccc2C)cc1	0	4	3	4	14	1
COc1ccc(C#Cc2c(C=O)n(C)c3ccccc23)cc1	-1	100*	1	.	-30	15
CCOC(=O)C1=CN(Cc2cccc(F)c2)S(=O)(=O)NC1c1ccc2ccccc2c1 (configuration not stated)	1	-4	-2	.	5	0
O=C(Nc1ccc(N2CCOCC2)cc1)c1cc2c(s1)CCCCC2	5	2	10	-10	-1	20
CCn1c(CNc2ccc(Cl)cc2)nnc1SCc1ccccc1	120*	-4	-2	18	-15	11
Cc1ccc(S(=O)(=O)NN=Cc2ccc(C#N)cc2)cc1	.	3	1	.	-6	14
Cc1nnsc1C(=O)N1CC(S(=O)(=O)Cc2ccco2)C1	.	.	.	.	-6	.
CC(=NNC(=S)NCCc1ccccc1)c1ccc(Cl)cc1Cl	.	90*	1	.	-1	12
O=C(CSc1nc(-c2ccccc2Cl)ns1)N1CCc2ccccc21	.	.	.	.	-9	.
Cc1cc(CCNC(=O)Nc2ccc3c(c2)OCO3)on1	.	.	.	.	-7	.
O=C(CN1C(=O)COc2ccccc21)N1CCCC1	0	-4	0	56*	-8	-7
COCCCNC(=O)c1ccc(S(=O)(=O)c2ccc(C)cc2)c(NC(C)=O)c1	91*	2	-3	21	-2	0
Cc1ccc(C(=O)OCC(=O)NC2CCCC(C)C2C)cc1S(=O)(=O)N1CCCCC1 (configuration not stated)	0	-4	2	.	-9	24*
COc1ccc(Cc2nnc(C3CCN(S(=O)(=O)c4ccccc4)CC3)s2)cc1	.	.	.	.	12	.
Cc1cc(NC(=O)c2cc(N3CCCCC3)ncn2)no1	.	.	.	.	-10	.
Oc1cccc2c(NC(=S)Nc3ccc(SC(F)F)cc3)cccc12	-1	80	26	2	48*	9
COC(=O)c1c(Cl)c2n3ccccc3c(C)c(-c3ccccc3)c-2c1C(=O)OC	0	-13	10	6	-4	9
Cn1nc([N+](=O)[O-])c(C(C#N)c2nc3ccccc3s2)c(Cl)c1=O (configuration not stated)	.	.	.	.	92*	.
CC(C)c1ccc(NC(=O)CC2CCCCN2S(=O)(=O)c2ccccc2)cc1 (configuration not stated)	.	.	.	.	12	.
Cc1cc(C)cc(NC(=O)[C@H](C)Oc2cccc(Br)c2)c1	.	.	.	.	-4	.
CCOC(=O)c1ccc(NC(=O)CCc2nc(-c3ccccc3)no2)cc1	19	-2	-6	-12	-25	-2
O=C(NN=Cc1c(O)n(-c2ccccc2)c(=S)[nH]c1=O)c1ccccc1	.	.	.	.	-3	.
SMILES	PfHsp40 yeast	ugtP null kill	RN4220 kill	DUSP3 inh	SSB-PriA inh	Mtb hypoxia inh
Cc1ccccc1C(=O)NC(=S)Nc1sc2c(c1C#N)CCCC2	71*	12	3	-11	-10	.
Cc1csc(NC(=O)CSc2ncc(-c3ccccc3)n2C2CCCCC2)n1	.	.	.	.	3	.
Cc1nn(-c2nc3ccccc3[nH]2)c(N)c1-c1ccc(Cl)cc1	3	95*	57	-3	2	1
Cc1ccc2sc(N(CCCN(C)C)C(=O)c3ccc(S(=O)(=O)N4CCCCCC4)cc3)nc2c1C	0	-10	-2	.	17	17
CCOC(=O)/C(C#N)=C/C=C1\C=Cc2ccccc2N1CC	?	2	10	6	18	43*
O=C(NCc1ccccn1)c1ccc(OC2CCN(Cc3ccc(F)cc3F)CC2)cc1	0	4	-2	-8	-12	7
Cc1cc2c(cc1C)CSC(c1c(O)ccc3ccccc13)SC2	160*	28	72	-8	-3	5
CCCN(CC(=O)Nc1ccccc1Br)CC(=O)Nc1ccc(F)c(F)c1F	4	-3	4	-23	-12	6
Cc1ccccc1Cn1c(NC2CC(C)CC(C)(C)C2)nc2c1c(=O)[nH]c(=O)n2C (configuration not stated)	.	.	.	.	4	.
CC(=O)N1CCc2c(sc(NC(=O)Cc3ccc(C)cc3C)c2C#N)C1	-1	0	4	58*	-3	2
Cn1cc(C(=O)Nc2ccc(Br)cc2F)c2[nH]c(=O)n(Cc3ccccc3)c(=O)c21	.	.	.	.	4	.
Fc1ccc(N2CCN(C3=Nc4cccc5cccc3c45)CC2)cc1	-2	-4	9	14	44*	14
CN(C)C(=S)NN=C(c1ccccn1)c1ccccn1	.	.	.	.	162*	.
CCCCCCCCCCOC(=O)Cn1c(COc2cccc(C)c2)[n+](C)c2ccccc21	213*	.	.	0	1	.
CCCCn1c(NC(=O)c2ccccc2Cl)c(C#N)c2nc3ccccc3nc21	1	26	44	34	36	-5
Cc1ccc(SCCC(=O)N2CCCC2)cc1	42*	0	7	-4	-5	11
CCOC(=O)Cc1csc(NC(=O)c2c(O)c3ccccc3n(CCC(C)C)c2=O)n1	-1	100*	96*	7	-2	19
Cc1ccc2nc(N(CCCN(C)C)C(=O)c3ccc4c(c3)CCCC4)sc2c1	0	-22	-3	33	26	17
COc1ccc(-c2coc3cc(O)cc(O)c3c2=O)cc1	199*	-3	4	-3	-3	-8
CC(C)[C@@H]1CC[C@@H](C)C[C@H]1OC(=O)C[n+]1cc(-c2ccc(Cl)cc2)n2c1CCCCC2	1	100*	101*	-15	8	.
CCOc1ccc2nc(N(CCN(C)C)C(=O)c3ccc4c(c3)CCCC4)sc2c1	-1	-25	-4	-8	55*!	5
CC1CCCCN1S(=O)(=O)c1ccc(C(=O)Nc2nnc(-c3ccccc3Cl)o2)cc1 (configuration not stated)	0	98*	98*	25	-10	-5
O=S(=O)(c1ccccc1Br)N(Cc1ccoc1)Cc1cccs1	.	.	.	.	-8	.
O=C(C=Cc1cccc([N+](=O)[O-])c1)c1ccc([N+](=O)[O-])o1	.	100*	100*	.	.	.
O=C(Nc1ccc(OCC(F)(F)C(F)F)c(C(F)(F)F)c1)c1ccccc1O	-1	100*	112*	6	-25	.
Cc1ccn2c(=O)nc(S[C@@H](C)c3ccccc3)nc2c1	.	.	.	.	-2	.
C=CCNC(=O)C1CC1(c1cccc(C)c1)c1cccc(C)c1 (configuration not stated)	.	-6	2	.	-4	9
O=C(Nc1cc(OCc2ccccc2)ncn1)C1CC=CCC1 (configuration not stated)	.	.	.	.	-5	.
